# Publication PMC4336329 (PLoS ONE, 2015)
# Hit rate of the full screen: of about 310,000 compounds, about 14,000 (4.5%) showed an effect of 50% or more. Effects have a minus sign here. This excerpt belongs to a sample that is enriched for strong results.
# Target: human ether-à-go-go-related gene (hERG) potassium channel (human, UniProt Q12809)
# Assay: primary screen, population patch clamp on CHO cells stably expressing hERG; higher = less effect of the substance
# 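Further: peak tail current of the secondary pulse compared with the same well before compound.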
# Chain of human ether-à-go-go-related gene (hERG) potassium channel (Q12809 whole entry, looked up): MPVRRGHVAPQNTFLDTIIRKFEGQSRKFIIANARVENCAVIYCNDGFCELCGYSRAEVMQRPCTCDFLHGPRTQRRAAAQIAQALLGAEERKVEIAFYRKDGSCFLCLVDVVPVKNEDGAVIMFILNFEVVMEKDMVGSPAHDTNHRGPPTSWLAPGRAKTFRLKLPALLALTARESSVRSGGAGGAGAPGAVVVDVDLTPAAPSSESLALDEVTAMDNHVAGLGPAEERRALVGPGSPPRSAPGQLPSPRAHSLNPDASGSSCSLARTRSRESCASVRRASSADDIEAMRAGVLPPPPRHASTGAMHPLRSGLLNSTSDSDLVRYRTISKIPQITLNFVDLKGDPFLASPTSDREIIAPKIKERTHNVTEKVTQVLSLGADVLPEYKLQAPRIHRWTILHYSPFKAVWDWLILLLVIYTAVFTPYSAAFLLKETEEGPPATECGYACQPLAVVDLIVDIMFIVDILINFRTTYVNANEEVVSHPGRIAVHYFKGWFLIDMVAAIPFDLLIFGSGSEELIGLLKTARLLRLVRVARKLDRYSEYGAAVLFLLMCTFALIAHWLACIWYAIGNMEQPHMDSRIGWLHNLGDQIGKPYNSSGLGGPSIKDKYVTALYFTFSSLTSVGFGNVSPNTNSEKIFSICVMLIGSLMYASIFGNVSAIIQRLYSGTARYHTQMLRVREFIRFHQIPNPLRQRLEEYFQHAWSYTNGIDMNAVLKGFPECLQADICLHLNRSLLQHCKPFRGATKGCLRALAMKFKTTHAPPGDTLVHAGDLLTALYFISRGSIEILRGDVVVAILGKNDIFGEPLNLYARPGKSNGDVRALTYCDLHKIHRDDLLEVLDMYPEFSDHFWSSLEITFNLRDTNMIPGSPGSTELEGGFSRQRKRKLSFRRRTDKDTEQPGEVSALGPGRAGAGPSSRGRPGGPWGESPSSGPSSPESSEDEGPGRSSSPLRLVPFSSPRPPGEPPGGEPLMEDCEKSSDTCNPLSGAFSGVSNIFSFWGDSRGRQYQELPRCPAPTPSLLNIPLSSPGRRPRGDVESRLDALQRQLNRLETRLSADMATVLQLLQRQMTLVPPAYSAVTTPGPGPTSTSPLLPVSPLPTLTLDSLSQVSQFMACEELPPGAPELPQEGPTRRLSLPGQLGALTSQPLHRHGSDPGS
row,Compound,"hERG current change (%, negative = inhibition) at 10uM [%]"
1,Cc1cccc(CN2CCN(Cc3ccc(Cl)cc3)CC2)c1.O=C(O)C(=O)O,-40
2,Cc1ccc(C(=O)N2CCN(c3ccccn3)CC2)cc1[N+](=O)[O-],9.02
3,COc1ccc(Nc2nc(C)c(-c3ccccc3)s2)cc1,14.9
4,Cc1ccc2c(c1)NC(=O)C(CC(=O)NCCCN1CCCCC1C)O2 (stereo not shown),-4.68
5,O=C(CCCn1cc([N+](=O)[O-])cn1)Nc1ccc2c(c1)OCO2,4.52
6,O=C1CCN(CCc2ccccc2)CCN1CCOc1ccccc1,-72.8
7,CCCC(C)NCC(=O)Nc1ccccc1-c1ccccc1.O=C(O)C(=O)O (stereo not shown),-21.5
8,CNc1ccc(Oc2c(F)c(F)nc(F)c2F)cc1,-0.34
9,CC(C)Cn1c(N)c(C(=O)COC(=O)CC23CC4CC(CC(C4)C2)C3)c(=O)n(C)c1=O,-16.2
10,Nc1c(N(C(=O)Nc2ccc(Cl)c(Cl)c2)C2CCCC2)c(=O)[nH]c(=O)n1Cc1ccccc1,24.7
11,Cl.O=C(CN1CCOCC1)NCc1ccc(F)cc1,21.6
12,CCC(C)Sc1cccc(-c2nc3cc(C)ccn3c2NCc2ccccc2)c1.O=C(O)C(F)(F)F (stereo not shown),4.02
13,CCOc1ccc(C)cc1S(=O)(=O)n1ccc(C)n1,4.82
14,COc1cccc2cc(C(=O)C3=C(O)C(=O)N(c4cc(C)on4)C3c3cccs3)oc12 (stereo not shown),22.9
15,CN(CC(=O)Nc1cccc(F)c1)C(=O)CCNC(=O)c1ccco1,16.7
16,CCOC(=O)N1CCN(CC(=O)Nc2ccc(OC)cc2)CC1,-15.2
17,N#Cc1ccc(OCC(O)CN2CCN(c3ncc(C(F)(F)F)cc3Cl)CC2)cc1 (stereo not shown),-74.6
18,CCc1ccc(OCC(=O)NNC(=O)c2c(CC)noc2C)cc1,10.8
19,COc1ccc(C(=O)CSc2nnc(NC(=O)C3CC(=O)N(c4cccc(OC)c4)C3)s2)cc1 (stereo not shown),15.6
20,COc1cccc(CN2CCN(S(=O)(=O)c3ccc(Br)cc3)CC2)c1,-29.4
21,COc1cccc(C(C(=O)NCC2CCCO2)N(C(=O)Cn2nnc3ccccc32)c2ccc(NC(C)=O)cc2)c1OC (stereo not shown),6.49
22,O=C(Nc1cccc(C(F)(F)F)c1)c1cccnc1N1CCN(CCO)CC1,-63.8

row,Compound,"hERG current change (%, negative = inhibition) at 10uM [%]"
1,CSCC(C)N1CCC(n2nccc2NC(=O)c2ccccc2C)CC1 (stereo not shown),-16.6
2,O=C(NC1CCN(Cc2ccccc2)CC1)c1c(F)cccc1F,-24.4
3,O=C(NCCCN1CCCC1=O)c1cc(NS(=O)(=O)c2ccc(F)cc2)cc(NS(=O)(=O)c2ccc(F)cc2)c1,-4.88
4,Cl.OC(COc1c(F)cc(Br)cc1F)CN1CCOCC1 (stereo not shown),2.28
5,O=C(NC1CCCCC1)C1CCCN1S(=O)(=O)c1ccc(F)cc1 (stereo not shown),-0.938
6,COc1ccc(C(=O)N2CCN(C(=O)c3ccc(-c4ccccc4)cc3)CC2)cc1OC,-43.6
7,COc1cc(C(=O)Nc2cc(C(F)(F)F)ccc2N2CCOCC2)ccc1O,-26.6
8,COC(=O)c1ccccc1NC(=S)N(Cc1ccc2c(c1)OCO2)Cc1cc2ccc(OC)cc2[nH]c1=O,-13.6
9,O=C(Cc1ccc(-c2ccccc2)cc1)NCCN1CCOCC1,0.566
10,O=C(CSc1ccc2nnc(-c3ccncc3)n2n1)NCc1ccco1,-25.8
11,Cn1c(=O)c(C(=O)COC(=O)c2cc(-c3ccco3)nc3ccccc23)c(N)n(Cc2ccccc2)c1=O,-12.2
12,COc1cccc(OCC(=O)N2CCC3(CC2)CC(=O)c2ccccc2O3)c1,-55.8
13,CCOC(=O)C1CCN(c2ccc([N+](=O)[O-])c(C(C)=O)c2)CC1,-11.8
14,CCCCN(CCCC)CCCNC(=O)CN1C(=O)COc2ccc(S(=O)(=O)N3CCC(C)CC3)cc21,-74.8
15,COc1ccc(F)cc1C(=O)C1CCCN(C(=O)CSc2ccccn2)C1 (stereo not shown),-7.26
16,CCOc1ccc(NC(=O)Nc2ccc3c(c2)nc(C)n3C)cc1,1.49
17,CCCc1ccc(OCC(O)CN2CCN(C(=O)OCC)CC2)cc1.Cl (stereo not shown),-52.2
18,CCOC(=O)c1[nH]ncc1CN1CCCC(C(=O)c2ccc(SC)cc2)C1 (stereo not shown),-73
19,COc1ccc(CNc2cc(C)nc3ccc(OC)cc23)cc1,-72.8
20,O=C(COC(=O)c1cc([N+](=O)[O-])ccc1NCCO)Nc1ccc2c(c1)OCO2,5.75
21,CCCCN(C(=O)c1ccc2ccccc2c1)c1c(N)n(CCCC)c(=O)[nH]c1=O,8.11
